Screening data as filed in PubChem.
The list is not random: actives were taken first. Their share in the collection is about 7.1%.
ELG1 repair inh: qHTS screen for small molecules that inhibit ELG1-dependent DNA repair in human embryonic kidney (HEK293T) cells expressing luciferase-tagged ELG1; Potency, µM (highest dose often 46.1 µM), for inactives: at the highest dose activity change, negative = inhibition, hits mostly inhibitors; AID 504467, 2011; 2.3% of 330,000 active; HEK293T ELG1-luciferase reporter, luminescence, 16 h; DNA damage induced by 5-fluorouridine; further: on the % scale 0 is the no-effect control and ±100 the full control effect; nearly all actives have a fitted effect of over 55% in size
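5-Fluorouridine DNA damage + compound/DMSO, 2,000 cells/well, 16 h, 37 °C/5% CO2. ONE-Glo, 30 min RT, luminescence. Readout = decrease in reporter signal.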
A-T KAP1 phos: qHTS Assay for Identifying a Potential Treatment of Ataxia-Telangiectasia. AID 485349, 2010. Potency, µM (highest dose often 57.5 µM), inactives show at the top dose activation, hits mostly activators. F2112 A-T fibroblasts, KAP-1 phosphorylation AlphaLISA; neocarzinostatin DNA damage 30 min before lysis. 0.19% of 320,000 active; further: % of control where 0% means no effect; nearly all actives have a fitted effect of over 45% in size
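hTERT-immortalized A-T patient fibroblasts (F2112), 500 cells/well in OPTI-MEM, 1% FBS, got compounds for 60 min, then NCS for 30 min at 37C. Lysates were then assayed for phospho-KAP-1 by AlphaLISA (anti-pKAP1 donor, anti-KAP1 acceptor beads), 6 hr at 25C.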
ELG1 genotox: qHTS screen for small molecules that induce genotoxicity in human embryonic kidney (HEK293T) cells expressing luciferase-tagged ELG1; Potency, µM (highest dose often 46 µM), for inactives: top-dose activity change, positive = activation, hits mostly activators; 1.3% of 330,000 active; HEK293T ELG1-luciferase reporter, luminescence, 16 h; further: % of control where 0% means no effect; nearly all actives have a fitted effect of over 60% in size
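Cells (2,000/well) expressing the ELG1-luciferase fusion are dosed by pin tool and kept 16 hr at 37 °C, 5% CO2. Signal comes from ONE-Glo luciferase reagent after 30 min at room temperature.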
SW480 rereplic: A quantitative high throughput screen for small molecules that induce DNA re-replication in SW480 colon adenocarcinoma cells | 1.8% of 340,000 active | Potency, µM (top dose mostly 46.1 µM), for the others: at the top dose re-replication activation, hits mostly activators | SW480 DNA re-replication, Hoechst DNA content imaging, 48 h | AID 624297, 2012; further: % of control where 0% means no effect; nearly all actives have a fitted effect of over 55% in size
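Hoechst fluorescence of nuclei (405 nm excitation, 500-530 nm emission) measured by plate-scanning imager after 48 hr compound exposure at 37 C; re-replication scored as increased number of nuclei with elevated intensity.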
MCF10A rerep: A quantitative high throughput screen for small molecules that induce DNA re-replication in MCF 10a normal breast cells; MCF 10A DNA re-replication, Hoechst nuclear intensity, 48 h; Potency, µM (series often up to 46.1 µM), for the others: at the top dose activity, positive = re-replication, usual class: activators; 2.9% of 350,000 active; AID 624296, 2012; further: % of control where 0% means no effect; nearly all actives have a fitted effect of over 50% in size
p53 reactivation: qHTS assay for re-activators of p53 using a Luc reporter; H1299 p53-A138V BP100-luciferase reporter, luminescence, 24 h; Potency, µM (doses to about 92.2 µM), inactives show top-dose activity change, positive = activation, actives largely listed as activators; 0.063% of 320,000 active; AID 504706, 2011; further: % of control where 0% means no effect; nearly all actives have a fitted effect of over 45% in size
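H1299 (p53-null), stable ts p53-A138V + BP100-Luc; 1000 cells/well, Opti-MEM/10% FBS; cpd 4 pt, 1:5; 24 h, 37 deg C, 5% CO2; detection reagent 10 min RT; luminescence.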
* marks the source's active call; other numbers are inactive results; ? = inconclusive; · = not tested or not shown; [ ] = remark or other dose. The call rests on the fitted dose curve; in most records, active means well fitted curve in the direction sought with a large enough effect; inconclusive means small, poorly fitted or top-dose-only effect, or another doubt; inactive means no such curve, though single readings can be large; an effect the other way counts as inactive or inconclusive. Potency means the concentration at half of the fitted maximal effect.

SMILES	ELG1 repair inh	A-T KAP1 phos	ELG1 genotox	SW480 rereplic	MCF10A rerep	p53 reactivation
COc1cccc(N=Nc2ccc(O)c3ncccc23)c1	?	-18%	?	27%	-5%	?
CCn1c(=N)c(C(=O)OC)cc2c(=O)n3ccccc3nc21	10%	-13%	-6%	·	·	-3%
Cc1cc(OCC(=O)Nc2ccncc2)ccc1[N+](=O)[O-]	7.3µM*	1%	-7%	-2%	16%	-4%
CCC(C)NC(=O)CSc1ccc(S(=O)(=O)N(C)C2CCCCC2)cn1 (configuration not stated)	?	7%	-1%	-3%	8%	1%
CCC(=O)NC(=S)Nc1ccc(NC(=O)c2ccc([N+](=O)[O-])cc2Cl)cc1	5.8µM*	-1%	-4%	-4%	3%	-7%
CC1Cn2cc(C(=O)Nc3ccccc3C(F)(F)F)c(=O)c3c(Cl)ccc(c32)O1 (configuration not stated)	·	-3%	·	·	·	·
Cc1ccc(NC(=O)/C(C#N)=C(\N)C(Cl)(Cl)Cl)nc1	?	-4%	?	8%	18µM*	?
COC(=O)c1cc(S(=O)(=O)N2CCN(Cc3ccccc3)CC2)cn1C	3%	6%	0%	-15%	3%	·
Cc1ccc(C(=O)Nc2nc(C(C)(C)C)cs2)s1	?	-2%	4.6µM*	14%	?	?
O=C(Nc1nc2ccccc2[nH]1)C1CCCO1 (configuration not stated)	?	3%	16%	0%	?	?
CCN(CC(=O)Nc1c(F)cccc1F)C(=O)/C=C/c1cn(Cc2ccccc2)nc1-c1cccnc1	?	4%	-3%	0%	2%	-14%
Cn1c(C=O)c(-c2ccc3c(c2)OCCO3)c2ccccc21	3%	4%	-3%	4%	16µM*	-7%
CC(C)(C)OC(=O)CC12CCCCC1NC(=O)O2 (configuration not stated)	?	1%	-1%	0%	3%	·
CC(C)NC(=O)Nc1ccc2c(c1)C(=O)N([C@H](C)CO)C[C@H](C)[C@@H](CN(C)S(=O)(=O)c1cn(C)cn1)O2	27%	5%	1%	12%[9.22 µM]	-39%	-3%
CCN(CC)CCN(C(=O)c1cc2c(ccc3ccccc32)oc1=O)c1nc2cc3c(cc2s1)OCCO3	?	-2%	18µM*	15%	11%	?
CCc1ccc(NCc2nc3ccccc3c(=O)[nH]2)cc1	?	-2%	3.3µM*	5%	28%	·
CC1(C)Cc2c(c(N3CCOCC3)nc3sc4c(NN)ncnc4c23)CS1	?	-4%	-13%	?	23µM*	?
COc1cc(-c2noc(CCCC(=O)NCc3ccccc3)n2)cc(OC)c1OC	18µM*	-3%	1%	-1%	3%	-5%
O=C(CCN1CCN(C(=O)c2ccccc2)CC1)c1ccc(Br)cc1	2%	-18%	-4%	?	16µM*	-17%
c1ccc(N2CCN(c3ncnc4sc5c(c34)CCC5)CC2)cc1	16µM*	8%	-6%	-10%[9.22 µM]	?	-4%
O=c1[nH]c(=S)[nH]cc1Oc1ccccc1	·	·	·	-4%	-32%	·
CCOC(=O)c1ccc(NC(=O)c2cn(CCC#N)nc2-c2ccc3c(c2)OCCO3)cc1	15µM*	-3%	-1%	-7%	-8%	-15%
COc1ccc(Cl)cc1CC=NNC(=O)c1ccncc1	·	·	·	?	15%	·
COc1cc(C2c3cc4c(cc3C(O)C3COCC23)OCO4)cc(OC)c1OC (configuration not stated)	·	·	·	13µM*	?	·
O=C(CN(C(=O)c1csnn1)c1cccc2ccccc12)NCc1ccc(F)cc1	-28%	1%	-5%	?	-1%	1%
SMILES	ELG1 repair inh	A-T KAP1 phos	ELG1 genotox	SW480 rereplic	MCF10A rerep	p53 reactivation
CC(=O)CSc1nnc2c3ccccc3nc(C(C)(C)C)n12	2%	3%	?	?	?	-2%
N#Cc1ccsc1NC(=O)C1CC(=O)N(Cc2ccccc2)C1 (configuration not stated)	5%	2%	-1%	-2%	-3%	-2%
CCCOc1c(OC)cccc1C1CC(=O)Nc2cc3c(cc21)OCO3 (configuration not stated)	-21%	2%	-1%	16µM*	5.8µM*	-7%
C/C(CCN1CCCCc2nc(C)c(C)cc21)=N\O[C@@H](C)CN1CCCCc2nc(C)c(C)cc21	-13%	-7%	9%	?	23µM*	0%
CC(O)C1CCC2C3CCC4CC(O)CCC4(C)C3CCC12C (configuration not stated)	·	·	·	-8%	0%	·
CCOC(=O)[C@H]1[C@H]2COc3ccccc3[C@@H]2N2C(=O)CN(CC3CCCO3)C(=O)[C@@]12C (some centres not stated)	?	-4%	6%	-4%	-4%	2%
Cn1c(=O)[nH]c(=O)c2c1nc(CN1CCN(c3ccccc3F)CC1)n2CCCc1ccccc1	6.5µM*	3%	2%	15%	-2%	-16%
NC(=S)Nc1cc2ccccc2c2ccccc12	-6%	-3%	-4%	-3%	2%	-1%
O=C(Nc1nnc(-c2ccc(F)cc2)o1)c1ccc(S(=O)(=O)N2CCOCC2)cc1	7.3µM*	5%	-18%	10µM*	8%	-14%
CC(=O)Nc1ccc(Br)c2ccccc12	5%	-2%	-7%	-13%	4%	3%
CC(C)(C)c1ccc(C(=O)CCCN2CCC(OC(c3ccccc3)c3ccccc3)CC2)cc1	·	·	·	-3%	12µM*	·
CC(=O)c1cccc(NC(=O)Cn2nc(-c3ccc(Cl)cc3)ccc2=O)c1	-2%	0%	-4%	-52%	0.58µM*	-5%
CCCC/C=C1/CCC(CN(C)C)C1=O (configuration not stated)	·	·	·	?	5.8µM*	·
